Data reported in PubChem BioAssay.

Assays:
[1] = tested on: Botulinum neurotoxin type F light chain protease (Clostridium botulinum); test: Botulinum neurotoxin type F light chain protease inhibition, multiplex microsphere flow cytometry, validation set (AID 588459); conditions: multiplex microsphere protease substrate cleavage assay, at 10 µM, active compounds read high
[2] = target: Botulinum neurotoxin type A (Clostridium botulinum) (UniProt P0DPI0); test: BoNT/A light chain protease inhibitors, biochemical, multiplex microsphere flow cytometry, validation set (AID 588460); conditions: at 10 µM, active compounds read high
Sequence of Botulinum neurotoxin type A (Clostridium botulinum) (P0DPI0 whole entry, looked up): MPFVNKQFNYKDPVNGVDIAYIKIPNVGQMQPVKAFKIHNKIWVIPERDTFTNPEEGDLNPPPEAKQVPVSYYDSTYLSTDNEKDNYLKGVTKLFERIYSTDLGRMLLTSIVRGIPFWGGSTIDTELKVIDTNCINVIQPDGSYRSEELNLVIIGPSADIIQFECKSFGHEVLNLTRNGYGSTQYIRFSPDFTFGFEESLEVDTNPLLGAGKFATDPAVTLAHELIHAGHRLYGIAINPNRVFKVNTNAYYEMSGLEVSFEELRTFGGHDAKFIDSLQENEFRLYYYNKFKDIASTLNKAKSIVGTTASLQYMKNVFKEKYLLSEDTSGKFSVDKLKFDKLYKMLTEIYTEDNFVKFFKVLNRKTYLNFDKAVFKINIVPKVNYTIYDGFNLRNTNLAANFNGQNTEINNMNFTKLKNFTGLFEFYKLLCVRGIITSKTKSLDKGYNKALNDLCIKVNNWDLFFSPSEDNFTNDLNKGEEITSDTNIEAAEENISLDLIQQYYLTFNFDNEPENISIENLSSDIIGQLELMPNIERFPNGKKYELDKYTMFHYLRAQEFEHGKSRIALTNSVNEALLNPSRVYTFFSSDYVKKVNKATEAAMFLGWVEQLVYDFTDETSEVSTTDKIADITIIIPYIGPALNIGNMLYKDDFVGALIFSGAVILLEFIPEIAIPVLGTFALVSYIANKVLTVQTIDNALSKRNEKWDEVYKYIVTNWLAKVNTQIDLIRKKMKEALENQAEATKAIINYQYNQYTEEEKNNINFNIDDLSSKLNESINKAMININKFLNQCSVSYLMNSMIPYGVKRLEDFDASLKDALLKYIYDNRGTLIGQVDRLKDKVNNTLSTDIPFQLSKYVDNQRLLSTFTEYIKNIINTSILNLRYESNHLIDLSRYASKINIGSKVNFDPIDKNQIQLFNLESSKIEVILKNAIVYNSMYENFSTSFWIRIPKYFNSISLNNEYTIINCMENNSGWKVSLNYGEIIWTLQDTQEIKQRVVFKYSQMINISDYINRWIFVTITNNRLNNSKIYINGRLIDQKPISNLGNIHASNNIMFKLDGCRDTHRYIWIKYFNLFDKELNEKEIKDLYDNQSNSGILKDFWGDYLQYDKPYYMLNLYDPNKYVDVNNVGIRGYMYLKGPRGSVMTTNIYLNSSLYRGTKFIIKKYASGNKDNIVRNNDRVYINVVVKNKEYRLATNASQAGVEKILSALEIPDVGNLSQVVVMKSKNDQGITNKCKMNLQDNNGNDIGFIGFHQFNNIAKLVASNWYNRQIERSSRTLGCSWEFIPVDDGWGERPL

[3] = target: Lethal factor (Bacillus anthracis) (UniProt P15917); test: Lethal factor protease inhibitors, Bacillus anthracis, multiplex microsphere cleavage assay, validation set (AID 588461); conditions: flow cytometry, at 10 µM, active compounds read high
Sequence of Lethal factor (Bacillus anthracis) (P15917 whole entry, looked up): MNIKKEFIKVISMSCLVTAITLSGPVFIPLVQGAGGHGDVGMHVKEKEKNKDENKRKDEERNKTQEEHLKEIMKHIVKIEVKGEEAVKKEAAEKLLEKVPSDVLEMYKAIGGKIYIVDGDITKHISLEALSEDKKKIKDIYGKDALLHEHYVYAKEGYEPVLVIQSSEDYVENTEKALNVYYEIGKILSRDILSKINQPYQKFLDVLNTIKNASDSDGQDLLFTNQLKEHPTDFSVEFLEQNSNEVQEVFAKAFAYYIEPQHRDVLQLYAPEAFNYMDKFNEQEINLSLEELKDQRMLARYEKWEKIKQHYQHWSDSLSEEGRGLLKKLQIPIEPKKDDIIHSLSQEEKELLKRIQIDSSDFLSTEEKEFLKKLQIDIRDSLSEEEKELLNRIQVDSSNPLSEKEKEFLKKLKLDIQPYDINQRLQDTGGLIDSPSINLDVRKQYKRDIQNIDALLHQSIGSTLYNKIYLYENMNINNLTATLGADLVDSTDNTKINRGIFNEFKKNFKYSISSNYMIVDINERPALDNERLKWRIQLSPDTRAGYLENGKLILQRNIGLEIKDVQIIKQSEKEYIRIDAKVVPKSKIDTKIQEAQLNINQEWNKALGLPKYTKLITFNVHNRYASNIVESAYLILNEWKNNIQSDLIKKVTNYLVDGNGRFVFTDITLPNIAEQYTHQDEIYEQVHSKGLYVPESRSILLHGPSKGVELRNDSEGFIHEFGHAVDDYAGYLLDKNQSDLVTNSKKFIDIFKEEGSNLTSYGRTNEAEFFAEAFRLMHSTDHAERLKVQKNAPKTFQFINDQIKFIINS

Measured: inhibition

N#C/C(C(N)=O)=c1/ccc2c(c1)N1C3=C(CCCC3)CC3CCCCC31N=2 (centres undefined)
inactive: [1] -0.8% | [2] 2.4% | [3] -2.3%

COC(=O)CN1CC(=O)N(c2ccccc2)C1=S
inactive: [1] -0.8% | [2] 0% | [3] -1%

O=C(OCCN1CCCC1)C1(c2ccccc2)CCCC1
inactive: [1] -3.9% | [2] -2.9% | [3] 2.6%
